Most compounds without a hit are left out; they make up all but 11% or so of the library.
HPGD inh: blocks human HPGD enzyme activity | P15428 | purified HPGD, NADH fluorescence kinetic, PGE2 substrate | Potency, µM, for inactives: at the top dose activity change, negative = inhibition, hits mostly inhibitors | actives 4.3% (n = 150,000) | AID 894; note: potency is the fitted concentration of half-maximal effect
Target sequence (P15428 whole entry, looked up): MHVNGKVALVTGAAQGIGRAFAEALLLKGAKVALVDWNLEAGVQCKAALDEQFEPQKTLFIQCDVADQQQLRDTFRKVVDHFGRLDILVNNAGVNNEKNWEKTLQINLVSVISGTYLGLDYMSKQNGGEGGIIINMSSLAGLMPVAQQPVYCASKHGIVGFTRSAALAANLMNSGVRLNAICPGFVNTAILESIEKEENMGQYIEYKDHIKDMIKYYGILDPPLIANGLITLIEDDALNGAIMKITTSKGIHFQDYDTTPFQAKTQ
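NADH formation kinetics: reaction with 30 uM PGE2 and 1 mM NAD+ (final), 20 nM enzyme, Tris-HCl pH 8 with Tween 20, after 15 min compound preincubation at room temperature. Fluorescence change, last versus first of five reads.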
PNC assembly inh: blocks assembly of the perinucleolar compartment; PC3M PTB-GFP, PNC prevalence imaging, 16 h; active compounds read low; activity change (PNC), negative = inhibition, % at 10 µM; actives 3.1% (n = 140,000);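 active = readout at or below -70, meaning at least 70% loss of cells showing the perinucleolar compartment, a nuclear body marking cancer cells; inconclusive = readout between -30 and a set limit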;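 note: plate controls were DMSO wells for no effect and camptothecin positive control wells for full effect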
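Compounds are pinned in duplicate onto adhered PC3M cells stably expressing GFP-tagged PTB and incubated 16 h at 37 C. Cells are then fixed, nuclei stained with Hoechst, and PNC-positive cells counted.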
ALDH1A1 block: blocks purified human ALDH1A1 activity; Potency, µM (top dose mostly 75.3 µM), inactives show at the top dose activity, negative = inhibition, actives largely listed as inhibitors; P00352; actives 7.3% (n = 220,000); Purified ALDH1A1, NADH fluorescence, propionaldehyde substrate;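 note: potency is the fitted concentration of half-maximal effect; plate controls were no enzyme wells and a reference inhibitor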
* hit, by the source's call; ? = inconclusive; / = not tested or not shown; ! = not confirmed by another sample; [ ] = dose if it differs, or a comment. Unless noted, calls come from the whole dose curve; as a rule, active = well fitted inhibition curve with a large enough effect (not every such curve was filed as active); inconclusive = small, poorly fitted or top-dose-only effect, or another doubt; inactive = no such curve, though single readings can be large or run the other way. Unless noted, % is set by controls: 0 for no effect and ±100 for the full control effect.

SMILES	HPGD inh	PNC assembly inh	ALDH1A1 block
CC(=O)N(Cc1cc2ccc(C)c(C)c2n2nnnc12)C1CCCC1	-11.5%	27.4	?
O=C(OCn1ncc(Br)c(Br)c1=O)c1ccccc1Cl	?	-2.7	0.398µM*
CC(C)(C)c1ccc(NS(=O)(=O)c2ccc(N)cc2)cc1	-8.1%	/	-11.7%[13.5 µM]
CN(C)c1ccc(C2N([C@H](C#N)c3ccc(N(C)C)cc3)CCCN2[C@@H](C#N)c2ccc(N(C)C)cc2)cc1 (some centres undefined)	-7.4%	/	1µM*
Cc1ccc(Cn2nc(C)c(NC(=O)CCCn3nc(C)c([N+](=O)[O-])c3C)c2C)cc1	-5.5%	?	1.7%
CCC1=C2CC[C@H]3C(=O)N(C)C(=O)[C@H]3[C@H]2[C@@]2(C)C(=O)N(CC(=O)OC)C(=O)N2C1=O	-12.2%	/	-5.1%
Cc1ccc(NC(=O)CSc2nc3ccccc3c(=O)n2CCCC(=O)NCCCN2CCOCC2)cc1	/	/	-4.4%
CC1CCN(S(=O)(=O)c2ccc(NC(=O)CSc3ncccc3C(=O)O)cc2)CC1	14.1µM*	14.1	25.1µM*
CN[C@H]1[C@H](O)[C@@H](O[C@@H]2[C@H](O)[C@@H](O[C@H]3OC(CN)=CC[C@H]3N)[C@@H](N)C[C@H]2N)OC[C@@]1(C)O	-1.3%	/	1.6%[20.9 µM]
COc1ccc(/C=C2/SC(=S)N(n3c(C)ccc3C)C2=O)cc1	-25.7%	2.3	6.31µM*
Cc1ccc(C(=O)[C@@H]2[C@H]3C4COC(O4)C(=O)[C@@H]3[C@H]3C=Cc4ccccc4N32)cc1 (some centres undefined)	-17.5%	/	?
O=C(C(Cl)Cl)N1c2ccccc2OCC1c1ccccc1 (centres undefined)	-11.6%	?	1.26µM*
Nc1nnc(C(c2ccccc2)c2ccccc2)s1	0.2%	33.8	?
CCN(Cc1ccccc1)C(c1cc2cc(C)ccc2[nH]c1=O)c1nnnn1CCOC (centres undefined)	-9.6%	10.8	?
CCOC(=O)c1c(C)oc2c1c(C(c1ccccc1)N1CCOCC1)c(O)c1ccccc12 (centres undefined)	?	41.8	3.55µM*
Cc1ccc(NC(=O)CCn2nc([N+](=O)[O-])cc2C)nc1	2.6%	179.1	7.0%
CC(C)CCn1c(Sc2nc3ccccc3o2)nc2c1c(=O)[nH]c(=O)n2C	-5.2%	-16.5	11.2µM*
CC1Cc2ccccc2N1C(=O)CCNS(=O)(=O)c1ccc2c(c1)CCC(=O)N2 (centres undefined)	-1.4%	8.8	15.8µM*
COc1ccc(N(CC(=O)O)N=O)cc1	-6.3%	/	-1.7%[13.5 µM]
CC(=O)OC1CC(O)C(C)(C)C2CC(OC(C)=O)[C@]3(C)C(CC[C@@]4(C)C(c5ccoc5)OC(=O)C5OC534)[C@]12C (some centres undefined)	7.9%	/	5.5%
COc1ccc(NC(=O)c2[nH]ncc2[N+](=O)[O-])cc1	/	/	15µM*
O=C(c1cccs1)N(Cc1nc2sc3c(c2c(=O)[nH]1)CCCC3)C1CCCC1	?	-92.2*	?
CCCC(NC(C)C(=O)N1C(C(=O)O)CC2CCCCC21)C(=O)OCC (centres undefined)	-12.3%	/	2.6%
O=C(C1=C[C@H](c2ccccc2)C[C@H](OCCCCO)O1)N1CCOCC1	/	/	-4.3%
COc1ccc(Nc2nnc(SCC3CCCCO3)s2)cc1 (centres undefined)	/	/	-17.1%
SMILES	HPGD inh	PNC assembly inh	ALDH1A1 block
Cc1cc(C)c(C)c(S(=O)(=O)N2CCN(C(=O)c3cc(=O)[nH]c4ccccc34)CC2)c1C	-6.5%	2.4	14.1µM*
O=S1(=O)N=C2CCCCCN2C(c2ccncc2)N1 (centres undefined)	-2.8%	?	-4.5%
N#Cc1c(SCC(N)=O)nc(-c2ccccc2)c2c1CCCC2	-6.7%	-26.3	22.4µM*
O=C1CCC2S/C(=C/Nc3ccc(C(F)(F)F)cc3)C(=O)N12 (centres undefined)	/	/	12.6µM*
COc1cnc(SCc2ccc(Cl)cc2Cl)nc1Cl	17.8µM*	17.2	7.08µM*
NNC(=O)CCSc1ccccc1	-0.8%	/	1.6%[13.5 µM]
C[C@H]1Cc2c(COc3ccccc3)nc3c(c2CO1)CN(C(=O)c1cc(I)ccc1F)CC3	0.3%	/	-4.2%[13.5 µM]
COc1ccc(NC(=O)c2ccc(COc3ccccc3)o2)cc1	-15.9%	11.5	?
Cc1cc(C)nc(SCC(=O)O)n1	-12.1%	-12.5	4.3%
CCOC(=O)c1sc(C)c(C(=O)NCC(C)(C)CN(C)C)c1N	-25.9%	19.9	?
N/C(=N\OC(=O)/C=C/c1ccccc1)c1ccncc1	/	/	3.1%
CC1=NN(c2ccccc2)C(=O)/C1=C/C=C/c1ccc(N(C)C)cc1	/	/	-5.6%
Cc1ccc(S(=O)(=O)N(C)C)cc1NC(=O)C1CCCCC1	/	/	-5.4%
O=C(CN(Cc1ccccc1F)S(=O)(=O)c1ccc(Cl)cc1)NCCCO	-4.6%	7.2	4.6%
CCOC(=O)C(NC(=O)c1ccccc1OCC)(Nc1ncccn1)C(F)(F)F (centres undefined)	-19.1%	9.0	0.0%
COc1cccc(-c2csc(N3CCN(C(=O)NC45CC6CC(CC(C6)C4)C5)CC3)n2)c1	-5.1%	-25.5	?
N#C/C(=C\c1cccc([N+](=O)[O-])c1)C(=O)Nc1cccnc1	/	/	11.2µM*
O=C1CCC(=O)N1c1ccc(CSc2nc3ccccc3[nH]2)cc1	-21.3%	39.9	14.1µM*
CCOc1cccc(NC(=O)CSc2nc(C)c3c(c2C#N)CCCC3)c1	?	30.8	3.6%
CC(=O)NC1C(=O)Nc2c1cccc2C(F)(F)F (centres undefined)	-4.8%	?	0.282µM*
Cc1ccc(-n2nnnc2SCc2nnc(-c3ccccc3Br)o2)c(C)c1	-22.4%	-2.6	-14.4%
Cc1nn(Cc2ccc(Cl)cc2Cl)c(C)c1NC(=O)c1nn(C)cc1Cl	-5.8%	88.0	4.1%
CCCCNC(=O)C1=C(N)C(C(=O)Nc2ccc(C)c(S(=O)(=O)N3CCCCC3)c2)SC1=Nc1ccc(C)cc1C (centres undefined)	-10.2%	42.0	5.3%
Cc1oc(-c2ccc3ccccc3c2)nc1CN(C)C(C)c1ccncn1 (centres undefined)	/	/	15µM*
COc1ccc(Oc2ncc3nc(CCc4ccccc4)c(=O)n(C)c3n2)cc1	-5.3%	/	?
SMILES	HPGD inh	PNC assembly inh	ALDH1A1 block
CC(=O)SC(C)CC(=O)Nc1ccccc1 (centres undefined)	-28.6%	13.8	6.2%
Brc1ccccc1-c1nnc2sc(-c3ccc4c(c3)OCCO4)nn12	?	-4.7	?
O=C(CSc1nc2ccccc2c(=O)[nH]1)Nc1ccc(C(=O)O)cc1	/	/	-2.6%
COc1ccc(N2C(=O)S[C@@H]3CS(=O)(=O)C[C@@H]32)cc1	-12.8%	-113.4*	12.7%
COc1ccc(CCNC(=O)Cn2nnc(-c3ccccc3F)n2)cc1OC	-10.1%	2.4	8.0%
CCOC(=O)C1=C(c2ccccc2)NC(=S)NC1C (centres undefined)	-7.7%	?	2µM*
O=C(CSc1ccc(-c2ccccn2)nn1)NC1CCCCC1	/	/	4.8%
COc1cccc2c1C(=O)c1c(O)c3c(c(O)c1C2=O)C[C@@](O)(C(=O)CO)C[C@@H]3O[C@H]1C[C@H](N)[C@H](O)[C@H](C)O1	-14.3%	-114.6*	?
CCOC(=O)c1cc(NC(=O)N(C(C)C)C(C)C)c(C)nc1C	-13.7%	37.0	-9.7%
Cc1ccc(CN(c2ccc(C(=O)NCc3ccccn3)cc2)S(C)(=O)=O)cc1	-7.4%	-5.5	-0.8%

Source: PubChem
